Test results: PubChem BioAssay (NCI)
The panel holds about 83,000 compounds, 20% with a hit somewhere; the sample as a whole holds those more often.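 Cell lines were cultured in 96-well plates, exposed to a single compound concentration, and assessed for percent growth 48 hours later.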 Calls of active or inactive are those of the source. The calls were made as follows: active = growth percent below 10; inactive = the rest.

Key:
Assay in all cases: NCI-60 one-dose screen, 48 h (100 = growth as untreated, 0 = no growth, -100 = all killed)
Details in all cases: 10 µM unless noted
NCI-H23 lung = system: NCI-H23 lung
NCI-H226 lung = system: NCI-H226 lung
NCI-H322M lung = system: NCI-H322M lung
HOP-62 NSCLC = system: HOP-62 NSCLC
NCI-H460 lung = system: NCI-H460 lung
HOP-92 NSCLC = system: HOP-92 NSCLC
NCI-H522 lung = system: NCI-H522 lung
A549/ATCC NSCLC = system: A549/ATCC NSCLC
786-0 renal = system: 786-0 renal
COLO 205 colon = system: COLO 205 colon

Measured: growth

O=C(Cc1ccc(/C=C/C(=O)c2ncc[nH]2)cc1)Nc1ccc(S(F)(F)(F)(F)F)cc1
inactive: NCI-H23 lung 68.5% | NCI-H226 lung 93.7% | NCI-H322M lung 95% | HOP-62 NSCLC 93.8% | NCI-H460 lung 98.2% | HOP-92 NSCLC 97% | NCI-H522 lung 65.8% | A549/ATCC NSCLC 76.7% | 786-0 renal 88.5% | COLO 205 colon 82.7%

Cc1[nH]c(/C=C2\C(=O)Nc3ccc(F)cc32)c(C)c1C(=O)NC[C@H](O)CN1CCOCC1
inactive: NCI-H23 lung 27.1% | NCI-H226 lung 47.8% | NCI-H322M lung 26.2% | HOP-62 NSCLC 25.7% | NCI-H460 lung 19% | HOP-92 NSCLC 14.5% | NCI-H522 lung 45.4% | A549/ATCC NSCLC 27.4% | 786-0 renal 35.6%
active: COLO 205 colon -8.22%

CCc1cnn2c(NCc3ccc[n+]([O-])c3)cc(N3CCCC[C@H]3CCO)nc12
active: NCI-H23 lung -23.3% | NCI-H226 lung -6.42% | NCI-H322M lung -0.876% | HOP-62 NSCLC -33.2% | NCI-H460 lung 1.82% | HOP-92 NSCLC -20.2% | NCI-H522 lung -42.2% | A549/ATCC NSCLC -13.4% | 786-0 renal 7.96% | COLO 205 colon -62.5%

COc1cc2c(c(OC)c1)C1c3ccccc3NC(=O)N1CC2 (stereo not given)
inactive: NCI-H23 lung 24% | NCI-H226 lung 51.5% | NCI-H322M lung 34.9% | HOP-62 NSCLC 51.6% | NCI-H460 lung 11.3% | HOP-92 NSCLC 28.7% | NCI-H522 lung 39.6% | A549/ATCC NSCLC 22.7% | 786-0 renal 41.4% | COLO 205 colon 16.1%

CC(C)c1cc(CNc2nc(Nc3cc(C4CC4)[nH]n3)cc(N3CCN(C)CC3)n2)on1
active: NCI-H23 lung -25% | NCI-H226 lung -3.34% | NCI-H322M lung -20.1% | HOP-62 NSCLC -23.5% | NCI-H460 lung -47.6% | HOP-92 NSCLC -10.9% | NCI-H522 lung -34.7% | A549/ATCC NSCLC 3.1% | COLO 205 colon -69.6%
inactive: 786-0 renal 10.3%

CO[C@H]1C[C@@H]2CC[C@@H](C)[C@@](O)(O2)C(=O)C(=O)N2CCCC[C@H]2C(=O)O[C@H]([C@H](C)C[C@@H]2CC[C@@H](OCCO)[C@H](OC)C2)CC(=O)[C@H](C)/C=C(\C)[C@@H](O)[C@H](OC)C(=O)[C@H](C)C[C@H](C)\C=C/C=C/C=C/1C
inactive: NCI-H23 lung 54.9% | NCI-H226 lung 48.7% | NCI-H322M lung 44.9% | HOP-62 NSCLC 41.2% | NCI-H460 lung 43.2% | HOP-92 NSCLC 45.7% | NCI-H522 lung 48.7% | A549/ATCC NSCLC 44.6% | 786-0 renal 52.6% | COLO 205 colon 55.8%

CN(C[C@@H]1COCCO1)S(=O)(=O)Nc1ccc2ccc3ncc(-c4cnn(C)c4)cc3c(=O)c2c1
inactive: NCI-H23 lung 30.6% | NCI-H226 lung 40.9% | NCI-H322M lung 26.3% | HOP-62 NSCLC 36.4% | NCI-H460 lung 35% | HOP-92 NSCLC 16.9% | NCI-H522 lung 11.2% | A549/ATCC NSCLC 48.1% | 786-0 renal 41.3% | COLO 205 colon 49.3%

O=C(O)C1(Cc2cccc(Nc3nccs3)n2)CCC(Oc2cccc(Cl)c2F)CC1 (stereo not given)
inactive: NCI-H23 lung 66% | NCI-H226 lung 82.8% | NCI-H322M lung 76.4% | HOP-62 NSCLC 49.8% | NCI-H460 lung 15.2% | HOP-92 NSCLC 102% | A549/ATCC NSCLC 41.9% | 786-0 renal 75% | COLO 205 colon 59.5%
active: NCI-H522 lung -3.77%

CNC(=O)c1cc(Oc2ccc3nc(NC(=O)Nc4ccc(Cl)c(C(F)(F)F)c4)sc3c2)ccn1
inactive: NCI-H23 lung 16.5% | NCI-H226 lung 20.6% | NCI-H322M lung 23.7% | NCI-H522 lung 17.1% | COLO 205 colon 23.8%
active: HOP-62 NSCLC -31.3% | NCI-H460 lung 3.45% | HOP-92 NSCLC -27.6% | A549/ATCC NSCLC -25.1% | 786-0 renal -64.4%

Cc1cc(N2CCOCC2)nc(N(CCNc2ccnc3cc(Cl)ccc23)Cc2cccs2)n1
active: NCI-H460 lung 7.16% | NCI-H522 lung -21.5% | 786-0 renal -35.2% | COLO 205 colon -69.2%
inactive: NCI-H23 lung 35.4% | NCI-H226 lung 54.6% | NCI-H322M lung 26.9% | HOP-62 NSCLC 19.8% | HOP-92 NSCLC 15.6% | A549/ATCC NSCLC 28.7%

O=C(NCCO)Nc1ccc(-c2nc(N3CCOCC3)c3cccn3n2)cc1
active: NCI-H226 lung 6.97% | HOP-62 NSCLC -0.0166% | NCI-H460 lung 8.21% | HOP-92 NSCLC -21.4% | A549/ATCC NSCLC 2.7% | 786-0 renal -5.56% | COLO 205 colon -7.82%
inactive: NCI-H23 lung 18.2% | NCI-H322M lung 18% | NCI-H522 lung 10.1%

CC(=O)CC1CCCC1c1ccc2ccccc2c1 (stereo not given)
inactive: NCI-H23 lung 96.3% | NCI-H226 lung 95.2% | NCI-H322M lung 96.2% | HOP-62 NSCLC 96.6% | NCI-H460 lung 101% | HOP-92 NSCLC 99.7% | NCI-H522 lung 93.5% | A549/ATCC NSCLC 95.6% | 786-0 renal 101% | COLO 205 colon 99.4%

CCn1cc(-c2ccnc3[nH]c(-c4cccc(CN(C)C)c4)cc23)c(-c2ccc(NC(=O)N(C)C)cc2)n1
inactive: NCI-H23 lung 17.6% | NCI-H226 lung 32.3% | NCI-H322M lung 38.7% | HOP-62 NSCLC 15% | A549/ATCC NSCLC 14.9% | 786-0 renal 35.1%
active: NCI-H460 lung 9.19% | HOP-92 NSCLC -13.3% | NCI-H522 lung 6.18% | COLO 205 colon -26.9%

O=C(NO)c1ccc(Cn2c(=O)n(CCc3ccccc3)c(=O)c3ccccc32)cc1
inactive: NCI-H226 lung 48.1% | NCI-H322M lung 43.7% | HOP-62 NSCLC 31.1% | NCI-H460 lung 25.2% | HOP-92 NSCLC 66.8% | NCI-H522 lung 29.9% | A549/ATCC NSCLC 33.6% | 786-0 renal 45%
active: NCI-H23 lung 8.96% | COLO 205 colon 4.15%

CS(=O)(=O)CCNCc1ccc(-c2ccc3ncnc(Nc4ccc(OCc5cccc(F)c5)c(Cl)c4)c3c2)o1
active: NCI-H460 lung -58% | HOP-92 NSCLC -1.7% | NCI-H522 lung -44.5% | A549/ATCC NSCLC -39.4% | 786-0 renal -63.7% | COLO 205 colon -27.2%
inactive: NCI-H23 lung 25.9% | NCI-H226 lung 54.7% | NCI-H322M lung 13.8% | HOP-62 NSCLC 19.2%

COc1cc2c3c(c1)nc(C)n3CCC2
inactive: NCI-H23 lung 98.4% | NCI-H226 lung 91.1% | NCI-H322M lung 108% | HOP-62 NSCLC 90.7% | NCI-H460 lung 104% | HOP-92 NSCLC 94.9% | NCI-H522 lung 93.4% | A549/ATCC NSCLC 82% | 786-0 renal 98.1% | COLO 205 colon 107%

CCCCn1c(C)nc2cc(Nc3nc(N4CCCCC4)nc4nc[nH]c34)ccc21
active: HOP-92 NSCLC -9.51%
inactive: NCI-H23 lung 51.4% | NCI-H226 lung 44.4% | NCI-H322M lung 81.8% | HOP-62 NSCLC 62.1% | NCI-H460 lung 65.5% | NCI-H522 lung 52.6% | A549/ATCC NSCLC 48.4% | 786-0 renal 49.1% | COLO 205 colon 28.9%

Cc1ccc(NC(=O)c2ccc(CN3CCN(C)CC3)cc2)cc1Nc1nc(-c2cccnc2)cs1
inactive: NCI-H23 lung 68% | NCI-H226 lung 38.6% | NCI-H322M lung 90.2% | HOP-62 NSCLC 60.2% | NCI-H460 lung 40.3% | HOP-92 NSCLC 93.1% | NCI-H522 lung 17.7% | A549/ATCC NSCLC 39.4% | 786-0 renal 14.5% | COLO 205 colon 16.1%

CCN(CC)CCOc1ccc(/C(=C(\C)c2ccc(Cl)cc2)c2ccc(Cl)cc2)cc1
inactive: NCI-H23 lung 60.7% | NCI-H226 lung 102% | NCI-H322M lung 87.3% | HOP-62 NSCLC 95.2% | NCI-H460 lung 36.4% | HOP-92 NSCLC 80.5% | NCI-H522 lung 81.7% | A549/ATCC NSCLC 45.2% | 786-0 renal 60.2%
active: COLO 205 colon 8.85%

Nc1ncnc2c1c(-c1cccc(OCc3ccccc3)c1)cn2C1CC(CN2CCC2)C1 (stereo not given)
inactive: NCI-H23 lung 33.6% | NCI-H226 lung 40.1% | NCI-H322M lung 42.9% | NCI-H460 lung 21.9%
active: HOP-62 NSCLC -29.5% | HOP-92 NSCLC -21% | NCI-H522 lung -23.6% | A549/ATCC NSCLC 4.8% | 786-0 renal -70.4% | COLO 205 colon -66.7%

COc1ccc(-c2nc(N)ncc2Oc2ccccc2OC)c(O)c1
active: COLO 205 colon 2.73%
inactive: NCI-H23 lung 38.8% | NCI-H226 lung 73.5% | NCI-H322M lung 50.5% | HOP-62 NSCLC 27.9% | NCI-H460 lung 16.4% | HOP-92 NSCLC 49.2% | NCI-H522 lung 28.7% | A549/ATCC NSCLC 35.7% | 786-0 renal 37%

Nc1nc(N)c2nc(-c3cccc(O)c3)c(-c3cccc(O)c3)nc2n1
inactive: NCI-H23 lung 82.5% | NCI-H226 lung 78.5% | NCI-H322M lung 47% | HOP-62 NSCLC 54.1% | NCI-H460 lung 92.8% | HOP-92 NSCLC 49.5% | NCI-H522 lung 49.3% | A549/ATCC NSCLC 75.1% | 786-0 renal 65.7% | COLO 205 colon 79%

C[C@@H](Oc1cc(C(=O)Nc2ccc(C(=O)N3CCN(C)CC3)cc2)nnc1N)c1c(Cl)ccc(F)c1Cl
inactive: NCI-H23 lung 62.6% | NCI-H226 lung 66.9% | NCI-H322M lung 92.9% | HOP-62 NSCLC 64.8% | NCI-H460 lung 79.8% | HOP-92 NSCLC 48.3% | NCI-H522 lung 71.1% | A549/ATCC NSCLC 55.8% | 786-0 renal 67.4% | COLO 205 colon 55.1%

N#Cc1c(NC(=O)c2cccs2)[n+]([O-])c2ccc(F)cc2[n+]1[O-]
inactive: NCI-H23 lung 98.5% | NCI-H226 lung 88.6% | NCI-H322M lung 99.1% | HOP-62 NSCLC 68.1% | NCI-H460 lung 99.1% | HOP-92 NSCLC 73.3% | NCI-H522 lung 87% | A549/ATCC NSCLC 106% | 786-0 renal 103% | COLO 205 colon 86.1%

CC1(C)NC(=O)c2[nH]c3c(Cl)c(Cl)ccc3c2C1C#N (stereo not given)
inactive: NCI-H23 lung 75.8% | NCI-H226 lung 53.9% | NCI-H322M lung 90.5% | HOP-62 NSCLC 82.5% | NCI-H460 lung 88.7% | HOP-92 NSCLC 54.3% | NCI-H522 lung 67.8% | A549/ATCC NSCLC 80.1% | 786-0 renal 82.6% | COLO 205 colon 92.3%
